Test results reported in PubChem BioAssay AID1159580 (chemical genetic matrix, 2015).
“And” between values parts separate entries of the source, which are not always exact repeats. Identical values can stand only once. Among all 5,500 compounds or so, about 2,000 (36%) were called active. Roughly 18% stayed inconclusive and do not appear here. Cut-off read from the data, not from the text of the source: active = normalized growth mostly below about 0.91 (no sharp cut-off); inconclusive = no clear call, values can overlap the other calls; inactive = mostly above about 0.92. The list shows a part of the results.

Experiment: chemical genetic growth profiling, strain panel (AID 1159580);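 note: tested at 20 µM; growth read once vehicle control cultures reached saturation at 30 °C; 1 = growth at the plate median or of vehicle wells; lower values mean less growth of the strain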
Details: S. cerevisiae deletion strains, growth OD

Measured: normalized growth

CC(C)=CCc1c(O)cc2oc(C)cc(=O)c2c1O
inactive: locus YAL013W, strain DEP1, stronger effect = lower value 0.96 | locus YAL021C, strain ccr4, stronger effect = lower value 1.01 | locus YAL026C, strain drs2, stronger effect = lower value 0.977 | locus YAL030W, strain snc1, stronger effect = lower value 0.986 | locus YBL061C, strain skt5, stronger effect = lower value 0.973 | locus YBR009C, strain hhf1, stronger effect = lower value 0.984 | locus YBR021W, strain FUR4, stronger effect = lower value 0.998 | locus YBR023C, strain chs3, stronger effect = lower value 0.953 | locus YBR171W, strain sec66, stronger effect = lower value 0.973 | locus YBR229C, strain ROT2, stronger effect = lower value 1.01 | locus YBR231C, strain swc5, stronger effect = lower value 0.98 | locus YBR279W, strain paf1, stronger effect = lower value 0.982 | locus YCL011C, strain gbp2, stronger effect = lower value 0.975 | locus YCL016C, strain dcc1, stronger effect = lower value 0.969 | locus YCL029C, strain bik1, stronger effect = lower value 0.986 | locus YCL061C, strain MRC1, stronger effect = lower value 0.973 | locus YCL069W, strain vba3, stronger effect = lower value 1.01 | locus YCR088W, strain abp1, stronger effect = lower value 0.957 | locus YDL005C, strain med2, stronger effect = lower value 0.981 | locus YDL035C, strain GPR1, stronger effect = lower value 0.912 | locus YDL040C, strain nat1, stronger effect = lower value 0.986 | locus YDL074C, strain BRE1, stronger effect = lower value 0.947 | locus YDL101C, strain DUN1, stronger effect = lower value 0.993 | locus YDL185W, strain tfp1, stronger effect = lower value 0.98 | locus YDL192W, strain arf1, stronger effect = lower value 0.93 | locus YDR001C, strain nth1, stronger effect = lower value 0.976 | locus YDR069C, strain doa4, stronger effect = lower value 1 | locus YDR137W, strain rgp1, stronger effect = lower value 0.855 | locus YDR159W, strain sac3, stronger effect = lower value 0.983 | locus YDR162C, strain NBP2, stronger effect = lower value 0.903 | locus YDR297W, strain sur2, stronger effect = lower value 0.973 | locus YDR318W, strain mcm21, stronger effect = lower value 0.929 | locus YDR334W, strain swr1, stronger effect = lower value 0.985 | locus YDR335W, strain msn5, stronger effect = lower value 0.972 | locus YDR388W, stronger effect = lower value 0.977 | locus YDR392W, strain spt3, stronger effect = lower value 0.87 | locus YDR502C, strain sam2, stronger effect = lower value 0.963 | locus YEL003W, strain gim4, stronger effect = lower value 0.976 | locus YEL037C, strain rad23, stronger effect = lower value 0.993 | locus YEL061C, strain CIN8 (second series), stronger effect = lower value 0.979 | locus YEL061C, strain CIN8, stronger effect = lower value 1 | locus YER015W, strain faa2, stronger effect = lower value 0.983 | locus YER016W, strain bim1, stronger effect = lower value 0.965 | locus YER110C, stronger effect = lower value 0.989 | locus YER111C, strain swi4, stronger effect = lower value 1 | locus YER155C, strain BEM2 (second series), stronger effect = lower value 0.973 | locus YER155C, strain BEM2, stronger effect = lower value 0.992 | locus YER167W, strain BCK2, stronger effect = lower value 0.932 | locus YFR010W, strain ubp6, stronger effect = lower value 0.98 | locus YGL078C, strain dbp3, stronger effect = lower value 0.987 | locus YGL167C, strain pmr1, stronger effect = lower value 0.996 | locus YGL173C, strain kem1, stronger effect = lower value 0.985 | locus YGL227W, strain vid30, stronger effect = lower value 0.968 | locus YGL240W, strain doc1, stronger effect = lower value 0.968 | locus YGL248W, strain PDE1, stronger effect = lower value 0.965 | locus YGL253W, strain hxk2, stronger effect = lower value 0.964 | locus YGR078C, strain PAC10, stronger effect = lower value 0.959 | locus YGR135W, strain pre9, stronger effect = lower value 1 | locus YGR252W, strain gcn5, stronger effect = lower value 0.878 | locus YHR027C, strain rpn1, stronger effect = lower value 0.999 | locus YHR030C, strain SLT2, stronger effect = lower value 1 and 0.999 | locus YHR079C, strain IRE1 (second series), stronger effect = lower value 1 | locus YHR079C, strain IRE1, stronger effect = lower value 0.971 | locus YHR094C, strain hxt1, stronger effect = lower value 0.999 | locus YHR129C, strain ARP1, stronger effect = lower value 0.987 | locus YIL066C, strain RNR3, stronger effect = lower value 0.95 | locus YIL073C, strain SPO22, stronger effect = lower value 1.01 | locus YIR030C, strain dcg1, stronger effect = lower value 0.988 | locus YJL092W, strain hpr5, stronger effect = lower value 0.975 | locus YJL095W, strain BCK1 (second series), stronger effect = lower value 0.97 | locus YJL095W, strain BCK1, stronger effect = lower value 0.928 and 0.969 | locus YJL115W, strain asf1, stronger effect = lower value 0.984 | locus YJL129C, strain trk1, stronger effect = lower value 0.951 | locus YJL134W, strain LCB3, stronger effect = lower value 1 | locus YJL154C, strain vps35, stronger effect = lower value 0.983 | locus YJL164C, strain tpk1, stronger effect = lower value 0.929 | locus YJL166W, strain qcr8, stronger effect = lower value 0.972 | locus YJL168C, strain set2, stronger effect = lower value 0.999 | locus YJL187C, strain SWE1 (second series), stronger effect = lower value 0.966 | locus YJL187C, strain SWE1, stronger effect = lower value 0.98
active: locus YDR101C, strain arx1, stronger effect = lower value 0.907 | locus YDR195W, strain ref2 1.16 [resistant] | locus YGL086W, strain mad1, stronger effect = lower value 0.915 | locus YHR013C, strain ard1, stronger effect = lower value 1.21 [resistant] | locus YHR142W, strain chs7, stronger effect = lower value 0.851 | locus YHR200W, strain rpn10, stronger effect = lower value 0.915 | locus YIL125W, strain kgd1, stronger effect = lower value 0.904
